# Results from PubChem BioAssay AID2284147 (EPA ToxCast).
# The source made the active and inactive calls. How the source made its calls: active means hit-call score of the fitted dose curve at least 0.9, where 1 is the maximum; inactive means score below 0.9.
# Biological target: human Angiotensin Receptor AT2 Antagonism, AGTR2 (gene 186) (UniProt P50052)
# Assay: ERF_TW_GPCR_hAGTR2: Eurofins (ERF) G Protein-Coupled Receptor (GPCR) Radioligand Binding LeadHunter Assay for human Angiotensin Receptor AT2 Antagonism
# Protocol: ERF_TW_GPCR_hAGTR2 is a biochemical, single-readout assay that uses extracted gene-proteins in a cell-free assay. Measurements were taken 3 hour after chemical dosing in a 96-well plate. See AT2 Human Angiotensin GPCR Binding (Agonist Radioligand) Assay, Panlabs.ERF_TW_GPCR_hAGTR2 is an assay component calculated from the ERF_TW_GPCR_hAGTR2 assay. It is designed to measure radioligand binding using a type of binding reporter as detected by scintillation counting with radiometry technology.Data from the assay component ERF_TW_GPCR_hAGTR2 was analyzed at the assay endpoint, ERF_TW_GPCR_hAGTR2, in the positive analysis fitting direction relative to DMSO as the negative control and baseline of activity. Using a type of binding reporter, gain-of-signal activity can be used to understand changes in radioligand binding as they relate to gene AGTR2. To generalize the intended target to other relatable targets, this assay endpoint is annotated to the gpcr intended target family, where the subfamily is angiotensin.
# Human recombinant angiotensin AT2 receptors expressed in CHO-K1 cells are used in modified Tris-HCl buffer pH 7.4. A 2.4 ug aliquot is incubated with 0.05 nM [125I] CGP-42112A for 3 hours at 37C. Non-specific binding is estimated in the presence of 10 uM (Sar1, Ile8)-Angiotensin II. Membranes are filtered and washed, the filters are then counted to determine [125I] […]
# human Angiotensin Receptor AT2 Antagonism, AGTR2 (gene 186), sequence (P50052 whole entry, looked up): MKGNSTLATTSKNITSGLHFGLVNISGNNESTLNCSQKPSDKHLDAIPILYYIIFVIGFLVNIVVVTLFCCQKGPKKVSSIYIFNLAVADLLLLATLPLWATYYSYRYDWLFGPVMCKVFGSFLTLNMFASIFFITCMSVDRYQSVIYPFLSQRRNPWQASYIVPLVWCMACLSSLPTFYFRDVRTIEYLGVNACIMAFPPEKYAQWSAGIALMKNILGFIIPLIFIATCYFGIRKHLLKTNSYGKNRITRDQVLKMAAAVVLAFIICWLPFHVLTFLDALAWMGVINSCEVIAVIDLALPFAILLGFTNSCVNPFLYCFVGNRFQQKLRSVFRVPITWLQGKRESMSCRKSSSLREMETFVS
row,SMILES,AC50
1,O=C(/C=C/c1ccc(O)cc1)CC(=O)/C=C/c1ccc(O)cc1,1750 nM (active)
